Records with an inconclusive call do not appear. Calls of active or inactive are those of the source. Calls come from the whole dose curve; as a rule, active = well fitted cell-killing curve with a large enough effect; inconclusive = small, poorly fitted or top-dose-only effect, or effect the other way; inactive = flat fitted curve, though single readings scatter.
Columns and labels:
Assay in all cases: Primary qHTS to identify gynecologic anti-cancer compounds using libraries of approved drugs and bioactive compounds (AID 1345084); note: nearly all actives have a fitted effect of over 55% in size
[1] = system: CAOV3; details: Gynecologic cancer cell panel viability, ATPlite luminescence, 48 h; series mostly up to 57.5 µM
Outline: (§1)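 Measured: luminescence after ATPlite addition (15 min, RT). Exposure: 48 h, 37 C, 5% CO2.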

[2] = system: CASKI; details: Gynecologic cancer cell panel viability, ATPlite luminescence, 48 h; series mostly up to 57.5 µM
Outline: as §1

[3] = system: Es-2; details: Gynecologic cancer cell panel viability, ATPlite luminescence, 48 h; series mostly up to 57.5 µM
Outline: as §1

[4] = system: HeLa; details: Gynecologic cancer cell panel viability, ATPlite luminescence, 48 h; series mostly up to 57.5 µM
Outline: as §1

[5] = system: Hek293T; details: Gynecologic cancer cell panel viability, ATPlite luminescence, 48 h, control line for the selectivity index; series mostly up to 57.5 µM
Outline: as §1

[6] = system: JEG-3; details: Gynecologic cancer cell panel viability, ATPlite luminescence, 48 h; series mostly up to 57.5 µM
Outline: as §1

[7] = system: OV90; details: Gynecologic cancer cell panel viability, ATPlite luminescence, 48 h; series mostly up to 57.5 µM
Outline: as §1

[8] = system: PA-1; details: Gynecologic cancer cell panel viability, ATPlite luminescence, 48 h; series mostly up to 57.5 µM
Outline: as §1

[9] = system: SKOV3; details: Gynecologic cancer cell panel viability, ATPlite luminescence, 48 h; series mostly up to 57.5 µM
Outline: as §1

[10] = system: Tov-21-G; details: Gynecologic cancer cell panel viability, ATPlite luminescence, 48 h; series mostly up to 57.5 µM
Outline: as §1

Measured: Potency

Cc1[nH]c(=O)c(C#N)cc1-c1ccc2nccn2c1
inactive: all assays above

CNC[C@H](O)c1cccc(O)c1
inactive: all assays above

O=C1CCC(N2C(=O)c3ccccc3C2=O)C(=O)N1 (stereo not given)
inactive: all assays above

CCc1cncnc1N1CCN(Cc2nc3ccc(C(F)(F)F)cc3[nH]2)CC1
not listed: [9]
inactive: all other assays above

CS(=O)(=O)c1ccc(C(=O)Nc2ccc(Cl)c(-c3ccccn3)c2)c(Cl)c1
inactive: all assays above

CCCc1nc2c(C)cc(-c3nc4ccccc4n3C)cc2n1Cc1ccc(-c2ccccc2C(=O)O)cc1
inactive: all assays above

NC(=O)c1cnccn1
inactive: all assays above

CCOC(=O)C1=C[C@]2(CC)CCCN3CCc4c(n1c1ccccc41)[C@@H]32
not listed: [9]
inactive: all other assays above

O=C(Nc1ccc(F)c(C(F)(F)F)c1)Nc1nnc(-c2ccncc2)s1
inactive: all assays above

CC(C)OC(=O)C1=CN(C(=O)c2ccc(F)c(F)c2)CC(C)(C)c2c1[nH]c1ccccc21
inactive: all assays above

Cc1[nH]c(=O)c(C#N)cc1-c1ccncc1
inactive: all assays above

CCC(C)n1ncn(-c2ccc(N3CCN(c4ccc(OC[C@H]5CO[C@](Cn6cncn6)(c6ccc(Cl)cc6Cl)O5)cc4)CC3)cc2)c1=O (stereo not given in full)
inactive: all assays above

OCCn1cc(-c2cnc3nnn(Cc4ccc5ncccc5c4)c3n2)cn1
inactive: all assays above

COc1cc2nccc(Oc3ccc(NC(=O)NC4CC4)c(Cl)c3)c2cc1C(N)=O
inactive: all assays above

NC[C@H](O)c1ccc(O)c(O)c1
inactive: all assays above

CC[C@@H](C)[C@H](NC(=O)[C@H](CC1CCCCC1)NC(=O)c1ccno1)C(=O)N1CCC2(CCc3ccccc32)CC1
inactive: all assays above

O=C1CCc2cc(OCCCCc3nnnn3C3CCCCC3)ccc2N1
not listed: [7]
inactive: all other assays above

CCC(C)(C)C(=O)O[C@H]1C[C@@H](C)C=C2C=C[C@H](C)[C@H](CC[C@@H]3C[C@@H](O)CC(=O)O3)[C@H]21
inactive: [1] | [2] | [6] | [8] | [9] | [10]

Cc1n[nH]c(C)c1Cc1sc2c(c1C(=O)N1C[C@H](O)CO1)c(=O)n(C)c(=O)n2CC(C)C
not listed: [1]
inactive: all other assays above

CNC(=O)c1ccc(C)c(-n2c(C)cc(OCc3ccc(F)cc3F)c(Br)c2=O)c1
not listed: [1]
inactive: all other assays above

O=C1CCCC2=C1C(c1[nH]ncc1Cl)N=C(Nc1nc3ccccc3o1)N2 (stereo not given)
not listed: [1]
inactive: all other assays above

— PubChem BioAssay (NCATS)
